Reference: PubChem BioAssay (Tox21)
Unmarked numbers belong to inactive results. Records with an inconclusive call do not appear. A call without a number means that no potency is given here. Calls of active or inactive are those of the source. Unless noted, the call rests on the fitted dose curve.

How the values were obtained:
[1] = qHTS assay to identify small molecule agonists of the sonic hedgehog signaling (Shh) pathway (AID 1259368);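 further: NIH/3T3-derived 3T3Gli1-Luc cells carrying a stable Gli1-driven firefly luciferase reporter; series mostly up to about 92 µM; nearly all actives have a fitted effect of over 15% in size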
In short: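 NIH/3T3-derived 3T3Gli1-Luc cells with stably integrated Gli1-driven firefly luciferase, 2,000 cells/well, compounds added after 4 hr. Incubated 24 hr at 37C, 5% CO2; luminescence read after 30 min with luciferase reagent at room temperature.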

[2] = qHTS assay to identify small molecule antagonists of the sonic hedgehog signaling (Shh) pathway (AID 1259369); further: nearly all actives have a fitted effect of over 45% in size; further: potency means the concentration at half of the fitted maximal effect
In short: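 NIH/3T3-derived Gli1-Luc reporter cells plated 4 h, dosed with compound, then stimulated with conditioned medium for 24 h at 37 C. Firefly luciferase luminescence read after 30 min with detection reagent at room temperature.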

[3] = biological target: Estrogen receptor beta (Homo sapiens) (UniProt Q92731); experiment: qHTS assay to identify small molecule agonists of the estrogen receptor beta (ER-beta) signaling pathway (AID 1259377; active means well fitted activation curve with a large enough effect in the signal ratio in the repeat runs, not every such curve was filed as active; the % refers to the signal ratio; further: potency means the concentration at half of the fitted maximal effect)
In short: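 Beta-lactamase reporter readout: fluorescence of LiveBLAzer B/G FRET substrate after 2 h at room temperature, following 16 h compound treatment of ER-beta-UAS-bla HEK293T cells at 37C in 2% charcoal-stripped FBS medium.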

[4] = biological target: Estrogen receptor beta (Homo sapiens) (UniProt Q92731); experiment: qHTS assay to identify small molecule antagonists of the estrogen receptor beta (ER-beta) signaling pathway (AID 1259378; active means well fitted inhibition curve with a large enough effect in the signal ratio in the repeat runs, not every such curve was filed as active; the % refers to the signal ratio; further: potency means the concentration at half of the fitted maximal effect)
In short: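 Antagonist mode: compounds added to beta-lactamase reporter HEK293T ER-beta-UAS cells stimulated with E2 (1nM final), 16 hr at 37C. LiveBLAzer B/G FRET substrate, 2 hours room temperature, fluorescence read-out.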

[5] = qHTS assay to identify small molecule agonists of the androgen receptor (AR) signaling pathway in the presence of an antagonist - cell viability counter screen (AID 1259379; active means well fitted curve in the direction sought with a large enough effect in the repeat runs; an effect the other way counts as inactive or inconclusive; further: nearly all actives have a fitted effect of over 25% in size; further: potency means the concentration at half of the fitted maximal effect;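 on activity change, negative = cytotoxicity: MDA-kb2 human breast cancer cells carrying an MMTV luciferase reporter; series mostly up to about 92 µM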)
In short: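 MDA-kb2 cells (MMTV-luciferase, AR/GR), 3,000/well, 5 h attachment, then 3.0 µM nilutamide (final) and compounds at 15 concentrations. Viability by CellTiter-Fluor fluorescence after 16 h at 37 °C, 0% CO2, in the reporter wells.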

[6] = qHTS assay to identify small molecule agonists of the estrogen receptor beta (ER-beta) signaling pathway - cell viability counter screen (AID 1259380; active means well fitted curve in the direction sought with a large enough effect in the repeat runs; an effect the other way counts as inactive or inconclusive; further: nearly all actives have a fitted effect of over 30% in size; further: potency means the concentration at half of the fitted maximal effect)
In short: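 ER-beta-UAS-bla HEK293T cells in medium with 2% charcoal-stripped FBS, pre-incubated 6 hr, then treated 16 hr at 37C. Cytotoxicity read in the same wells by CellTiter-Glo luminescence after 30 min at room temperature.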

[7] = qHTS assay to identify small molecule antagonists of the estrogen receptor beta (ER-beta) signaling pathway - cell viability counter screen (AID 1259382; active means well fitted curve in the direction sought with a large enough effect in the repeat runs; an effect the other way counts as inactive or inconclusive;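 further: HEK293T cells carrying ER-beta-UAS-bla reporter stimulated with estradiol; series mostly up to about 92 µM; nearly all actives have a fitted effect of over 55% in size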)
In short: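 ER-beta-UAS-bla HEK293T cells in 2% charcoal-stripped FBS medium, treated with compound plus 1 nM 17-beta-estradiol for 16 h at 37C. Viability read by CellTiter-Glo luminescence after 30 min at room temperature in the same wells.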

[8] = biological target: Estrogen receptor (Homo sapiens) (UniProt P03372); experiment: qHTS assay to identify small molecule agonists of the estrogen receptor alpha (ER-alpha) signaling pathway in the presence of an antagonist (AID 1259383); further: nearly all actives have a fitted effect of over 15% in size; further: potency means the concentration at half of the fitted maximal effect; on activation: top concentration of the series differs between compounds
In short: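 VM7Luc4E2 cells express endogenous full-length ER-alpha with an ERE-luciferase reporter and were hormone-deprived for 5 days. Compounds at 15 concentrations were added with 10.0nM ICI-182,780 for 22hr at 37C. Luminescence was read with ONE-Glo.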

[9] = qHTS assay to identify small molecule agonists or antagonists of the thyroid stimulating hormone receptor (TSHR) signaling pathway - wild type cell line counter screen (AID 1259384)
In short: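 Counter screen in untransfected Hek293: compounds (15-point titration, triplicate) plus phosphodiesterase inhibitor Ro20-1724 added after 18 h plating; 30 min RT. Intracellular cAMP via competitive d2/cryptate immunoassay, 1 h incubation.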

[10] = biological target: Androgen receptor (Homo sapiens) (UniProt P10275); experiment: qHTS assay to identify small molecule agonists of the androgen receptor (AR) signaling pathway in the presence of an antagonist (AID 1259381); further: nearly all actives have a fitted effect of over 15% in size; further: potency means the concentration at half of the fitted maximal effect
In short: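 MDA-kb2 cells carrying MMTV-luciferase (AR/GR responsive), 3,000 cells/well, co-treated with 3.0 uM nilutamide final. Compounds at 15 concentrations, 16 hr at 37C without CO2. Luciferase luminescence read after 30 min with ONE-Glo.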

Chain of Estrogen receptor beta (Homo sapiens) (Q92731 whole entry, looked up): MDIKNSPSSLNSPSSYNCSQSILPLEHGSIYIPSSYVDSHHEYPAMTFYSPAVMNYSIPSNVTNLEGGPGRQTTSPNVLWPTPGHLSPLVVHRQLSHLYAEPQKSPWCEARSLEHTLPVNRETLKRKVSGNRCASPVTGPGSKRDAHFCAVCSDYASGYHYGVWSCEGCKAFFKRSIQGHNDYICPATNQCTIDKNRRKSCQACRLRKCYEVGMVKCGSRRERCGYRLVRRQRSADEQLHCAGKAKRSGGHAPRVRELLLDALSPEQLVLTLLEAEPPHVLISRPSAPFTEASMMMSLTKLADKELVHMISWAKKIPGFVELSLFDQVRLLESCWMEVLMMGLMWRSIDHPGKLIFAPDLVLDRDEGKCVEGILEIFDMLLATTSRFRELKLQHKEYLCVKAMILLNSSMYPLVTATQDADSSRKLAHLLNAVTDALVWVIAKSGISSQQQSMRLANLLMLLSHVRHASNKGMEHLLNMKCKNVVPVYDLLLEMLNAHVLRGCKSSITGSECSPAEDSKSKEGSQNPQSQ
Chain of Estrogen receptor (Homo sapiens) (P03372 whole entry, looked up): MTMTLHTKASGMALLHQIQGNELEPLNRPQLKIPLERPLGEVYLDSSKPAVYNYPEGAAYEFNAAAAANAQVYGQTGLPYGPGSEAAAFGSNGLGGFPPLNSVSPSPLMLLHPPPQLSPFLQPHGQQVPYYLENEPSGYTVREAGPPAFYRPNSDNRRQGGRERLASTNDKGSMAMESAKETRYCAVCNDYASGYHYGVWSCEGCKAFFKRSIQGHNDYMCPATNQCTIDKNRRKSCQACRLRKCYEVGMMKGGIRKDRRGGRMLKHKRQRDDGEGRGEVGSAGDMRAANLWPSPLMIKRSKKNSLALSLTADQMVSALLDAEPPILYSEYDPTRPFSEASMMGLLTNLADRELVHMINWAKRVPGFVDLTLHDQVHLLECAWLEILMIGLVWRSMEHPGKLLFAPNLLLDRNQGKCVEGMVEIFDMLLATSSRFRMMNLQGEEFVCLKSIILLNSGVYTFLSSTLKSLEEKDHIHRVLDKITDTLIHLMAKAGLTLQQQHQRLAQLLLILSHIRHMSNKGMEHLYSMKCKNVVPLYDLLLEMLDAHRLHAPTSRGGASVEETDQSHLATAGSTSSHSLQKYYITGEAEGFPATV
Chain of Androgen receptor (Homo sapiens) (P10275 whole entry, looked up): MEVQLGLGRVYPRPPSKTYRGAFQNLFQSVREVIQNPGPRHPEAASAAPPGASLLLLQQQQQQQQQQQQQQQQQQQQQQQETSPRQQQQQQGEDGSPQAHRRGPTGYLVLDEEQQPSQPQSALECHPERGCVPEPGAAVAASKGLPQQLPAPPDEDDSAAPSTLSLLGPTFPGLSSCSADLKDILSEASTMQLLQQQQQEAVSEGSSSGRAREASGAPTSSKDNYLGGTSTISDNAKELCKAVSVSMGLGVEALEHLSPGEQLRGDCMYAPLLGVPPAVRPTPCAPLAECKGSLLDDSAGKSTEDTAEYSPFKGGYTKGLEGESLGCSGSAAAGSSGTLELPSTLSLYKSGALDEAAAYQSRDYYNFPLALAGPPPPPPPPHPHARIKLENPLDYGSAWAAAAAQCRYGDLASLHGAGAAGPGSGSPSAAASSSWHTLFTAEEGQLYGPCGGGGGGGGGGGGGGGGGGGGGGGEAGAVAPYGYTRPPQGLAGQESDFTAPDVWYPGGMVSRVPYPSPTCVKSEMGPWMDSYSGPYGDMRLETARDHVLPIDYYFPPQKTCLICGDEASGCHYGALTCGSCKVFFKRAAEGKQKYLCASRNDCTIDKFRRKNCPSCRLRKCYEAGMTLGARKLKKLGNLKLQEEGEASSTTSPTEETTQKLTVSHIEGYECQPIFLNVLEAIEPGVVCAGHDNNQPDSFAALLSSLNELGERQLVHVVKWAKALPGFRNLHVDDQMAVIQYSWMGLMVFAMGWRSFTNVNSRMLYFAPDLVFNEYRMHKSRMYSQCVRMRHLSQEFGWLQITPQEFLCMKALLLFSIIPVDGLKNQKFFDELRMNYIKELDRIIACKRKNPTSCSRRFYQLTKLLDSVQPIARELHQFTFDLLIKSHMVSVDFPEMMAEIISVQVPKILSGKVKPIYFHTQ

O=C1CN=C(c2ccccc2)c2cc(Cl)ccc2N1CC1CC1
Potency [1]: inactive | Potency [2]: 51 µM (active) | Potency [3]: inactive | Potency [4]: 28.7 µM (active) | Potency [5]: inactive | Potency [6]: inactive | Potency [7]: inactive

COc1cc(CC(C)N)cc2c1OCO2 (stereo not given)
Potency [1]: inactive | Potency [2]: inactive | Potency [3]: inactive | Potency [4]: inactive | Potency [5]: inactive | Potency [6]: inactive | Potency [7]: inactive | Potency [8]: inactive | outcome [9]: inactive

O=[Se]=O
Potency [1]: inactive | Potency [2]: inactive | Potency [3]: inactive | Potency [4]: inactive | Potency [5]: 9.62 µM (active) | Potency [6]: inactive | Potency [7]: inactive | Potency [8]: inactive | outcome [9]: inactive

NCC(CC(=O)O)c1ccc(Cl)cc1 (stereo not given)
activity change [1]: -1.29% [at 0.349 µM, stronger effect = higher value] | activity change, negative = inhibition [2]: 38.7% [at 0.349 µM] | activation [3]: -2.59% [at 0.348 µM] | activity, negative = inhibition [4]: 0.814% [at 0.349 µM] | activity change, negative = cytotoxicity [5]: 0.676% [at 0.35 µM] | activity change, negative = cytotoxicity [6]: 4.02% [at 0.349 µM] | activity change, negative = cytotoxicity [7]: 5.5% [at 0.349 µM]

Cn1sc(Cl)cc1=O
Potency [1]: inactive | Potency [2]: inactive | Potency [3]: inactive | Potency [4]: inactive | Potency [5]: inactive | Potency [6]: inactive | Potency [7]: inactive | Potency [8]: inactive | outcome [9]: inactive

COc1cc(Cl)c(OC)cc1Cl
Potency [1]: inactive | Potency [2]: inactive | Potency [3]: inactive | Potency [4]: inactive | Potency [5]: inactive | Potency [6]: inactive | Potency [7]: inactive | Potency [8]: inactive

Nc1nc(=S)[nH][nH]1
Potency [1]: inactive | Potency [2]: inactive | Potency [3]: inactive | Potency [4]: inactive | Potency [5]: inactive | Potency [6]: inactive | Potency [7]: inactive | Potency [8]: inactive | outcome [9]: inactive

CCCCCCCCCC(=O)O[C@H]1CC[C@H]2[C@@H]3CCC4=CC(=O)CC[C@@H]4[C@H]3CC[C@]12C
Potency [1]: inactive | Potency [2]: inactive | Potency [3]: inactive | Potency [4]: inactive | Potency [5]: inactive | Potency [6]: inactive | Potency [7]: inactive | Potency [8]: inactive

C[C@@H]1CC[C@H]2[C@@H](C)C(=O)O[C@@H]3O[C@@]4(C)CC[C@@H]1[C@]32OO4
Potency [1]: inactive | Potency [2]: inactive | Potency [3]: inactive | Potency [4]: inactive | Potency [5]: inactive | Potency [6]: inactive | Potency [10]: inactive | Potency [7]: inactive | outcome [9]: inactive

O=C(N[C@H](c1ccccc1)[C@@H]1CN2CCC1CC2)c1c(Cl)ccc(C(F)(F)F)c1Cl
Potency [1]: inactive | Potency [2]: 13.9 µM (active) | Potency [3]: inactive | Potency [4]: 39.2 µM (active)

O=[N+]([O-])C(Br)(CO)CO
Potency [10]: inactive

CO[C@@H]1[C@H](OC(=O)NC(=O)CCl)CC[C@]2(CO2)[C@H]1[C@@]1(C)O[C@@H]1CC=C(C)C
activation [10]: -3.01% [at 19 µM]

CC1Sc2c(C(=O)O)c(=O)c3cc(F)c(N4CCNCC4)cc3n21 (stereo not given)
Potency [1]: inactive | Potency [2]: inactive | Potency [3]: inactive | Potency [5]: inactive | Potency [6]: inactive | Potency [10]: inactive | Potency [7]: inactive | Potency [8]: inactive

Oc1ccc(Cl)c(Cl)c1Cl
Potency [1]: inactive | Potency [2]: inactive | Potency [3]: inactive | Potency [4]: inactive | Potency [5]: inactive | Potency [7]: inactive | outcome [9]: inactive

CC(=O)c1cc2c(cc1C)C(C)(C)C(C)CC2(C)C (stereo not given)
Potency [1]: inactive | Potency [2]: inactive | Potency [3]: inactive | Potency [5]: inactive | Potency [6]: 61.1 µM (active) | Potency [7]: inactive | outcome [9]: inactive

C=CC(=O)OCC(C)O (stereo not given)
Potency [1]: inactive | Potency [2]: inactive | Potency [3]: inactive | Potency [5]: inactive | Potency [6]: inactive | Potency [7]: inactive | Potency [8]: inactive | outcome [9]: inactive

CCOP(=S)(OCC)Oc1cc(Cl)c(Br)cc1Cl
Potency [1]: inactive | Potency [2]: inactive | Potency [3]: inactive | Potency [5]: inactive | Potency [6]: inactive | Potency [10]: inactive | Potency [7]: inactive | Potency [8]: inactive | outcome [9]: inactive

O=C(NC(=O)c1c(F)cccc1F)Nc1cc(Cl)c(Oc2ncc(C(F)(F)F)cc2Cl)c(Cl)c1
Potency [1]: inactive | Potency [2]: 23.3 µM (active) | Potency [3]: inactive | Potency [10]: inactive | Potency [7]: inactive | Potency [8]: inactive | outcome [9]: inactive

CCOP(=S)(OCC)Oc1nc(Cl)c(Cl)cc1Cl
Potency [1]: inactive | Potency [2]: inactive | Potency [4]: inactive | Potency [5]: inactive | Potency [6]: 38.6 µM (active) | Potency [10]: inactive | Potency [7]: inactive | Potency [8]: inactive | outcome [9]: inactive

CCCCC(CC)COP(=O)(Oc1ccccc1)Oc1ccccc1 (stereo not given)
Potency [1]: inactive | Potency [2]: inactive | Potency [3]: inactive | Potency [5]: inactive | Potency [10]: inactive | Potency [7]: inactive | Potency [8]: inactive

ClCc1ccccc1
Potency [1]: inactive | Potency [2]: inactive | Potency [3]: inactive | Potency [4]: inactive | Potency [5]: inactive | Potency [7]: inactive | Potency [8]: inactive | outcome [9]: inactive

COP(=S)(OC)Oc1cc(Cl)c(I)cc1Cl
Potency [1]: inactive | Potency [2]: 38.6 µM (active) | Potency [3]: inactive | Potency [5]: inactive | Potency [10]: inactive | Potency [7]: inactive | outcome [9]: inactive

C[C@]12CC[C@H]3[C@@H](CCC4=CC(=O)CC[C@@H]43)[C@@H]1CC[C@@H]2OC(=O)CCC1CCCCC1
Potency [1]: inactive | Potency [2]: inactive | Potency [3]: 1.19 µM (active) | Potency [5]: inactive | Potency [6]: inactive | Potency [10]: 42.2 nM (active) | Potency [7]: inactive | Potency [8]: 1.68 µM (active)

CCCCCCCCOC(=O)c1ccc(C(=O)OCCCCCCCC)c(C(=O)OCCCCCCCC)c1
Potency [1]: inactive | Potency [2]: inactive | Potency [3]: inactive | Potency [4]: inactive | Potency [5]: inactive | Potency [7]: inactive | outcome [9]: inactive

C=CC[C@]1(O)CC[C@H]2[C@@H]3CCC4=CC(=O)CCC4=C3C=C[C@@]21C
Potency [1]: inactive | Potency [2]: 13.3 µM (active) | Potency [3]: inactive | Potency [5]: inactive | Potency [6]: inactive | Potency [7]: inactive | Potency [8]: inactive

CCCC(Cn1cncn1)c1ccc(Cl)cc1Cl (stereo not given)
Potency [1]: inactive | Potency [2]: 17.2 µM (active) | Potency [3]: inactive | Potency [5]: inactive | Potency [7]: inactive

CC(C)(Cl)[N+](=O)[O-]
Potency [1]: inactive | Potency [2]: inactive | Potency [3]: inactive | Potency [5]: inactive | Potency [6]: inactive | Potency [7]: inactive | outcome [9]: inactive

C=CCOC(C)=O
Potency [1]: inactive | Potency [2]: inactive | Potency [3]: inactive | Potency [5]: inactive | Potency [6]: inactive | Potency [10]: inactive | Potency [7]: inactive | Potency [8]: inactive | outcome [9]: inactive

Cl/C=C\C[N+]12CN3CN(CN(C3)C1)C2
Potency [1]: inactive | Potency [2]: inactive | Potency [3]: inactive | Potency [4]: inactive | Potency [6]: inactive | Potency [10]: inactive | Potency [7]: inactive | Potency [8]: inactive | outcome [9]: inactive
